From PubChem BioAssay
This is a sample that favours compounds with a hit; in the whole collection about 8.8% have one here.
KB-V1 MDR tox: kills drug-selected multidrug resistant KB-V1 cells; KB-V1 MDR cells viability, CellTiter-Glo, 72 h; Potency, µM (doses to about 46.1 µM), usual class: cytotoxic; hit rate 3.4% among 400,000; further: potency means the concentration at half of the fitted maximal effect; nearly all actives have a fitted effect of over 60% in size
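Drug-selected KB-V1 cells, grown in DMEM lacking phenol red with 10% FBS, receive compound titrations; after three days at 37 degrees C, surviving cell ATP is quantified by CellTiter-Glo luminescence and responses normalized and curve-fitted.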
HT1080NT lethal: kills 2HG-producing HT-1080-NT fibrosarcoma cells; HT-1080-NT fibrosarcoma viability, CellTiter-Glo ATP luminescence, 48 h; hit rate 1.6% among 360,000; Potency, µM (titrated, usually from 46.1 µM), without a hit: top-dose activity, negative = less viability, most hits filed as cytotoxic; AID 686970;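 further: NT is the 2HG producing partner of a matched IDH1 knockdown line; potency means the concentration at half of the fitted maximal effect; 0% = DMSO-treated cells and -100% = media-only wells without cells; nearly all actives have a fitted effect of over 55% in size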
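HT-1080-NT; 750 cells/well; 5% FBS RPMI; 48 h compound, 37 degrees C; CellTiter-Glo luminescence; curve fitting and curve-class assignment.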
KB-3-1 tox: kills parental KB-3-1 adenocarcinoma cells | KB-3-1 viability, CellTiter-Glo ATP luminescence, 72 h | Potency, µM (titrated, usually from 46.1 µM), hits mostly cytotoxic | hit rate 1.4% among 400,000 | AID 1347075; further: potency means the concentration at half of the fitted maximal effect; nearly all actives have a fitted effect of over 60% in size
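Luminescent ATP read-out (CellTiter-Glo) measures survival of drug-naive KB-3-1 cells after 72 h compound exposure at 37 °C. Titration series was screened from lowest to highest concentration, with DMSO vehicle plates as background controls.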
IL1B secr inh: inhibitors of inflammasome signaling (IL-1 beta secretion). THP-1 LPS/ATP IL-1B secretion, AlphaLISA, 16 h; active compounds read low. activity change, % at 57.5 µM. hit rate 4.7% among 360,000; in the data active means activity change below about -50%; inconclusive means mostly about -30% to -49%
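THP-1 cells pretreated 1 hr with compounds (up to 57.5 uM final), then stimulated with LPS (250 ng/mL final) plus ATP (1.25 mM final); secreted IL-1B measured by AlphaLISA after 16 hr, decreased signal indicating inhibition.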
HT1080 IDH1KD tx: kills HT-1080 cells with IDH1 knockdown; HT-1080 IDH1 knockdown viability, ATP luminescence, 48 h; Potency, µM (doses to about 46.1 µM), inactives show at the top dose activity, negative = toxicity, usual class: cytotoxic; hit rate 2% among 360,000;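 further: potency means the concentration at half of the fitted maximal effect; 0% = DMSO wells and -100% = cell-free medium wells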
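CellTiter-Glo luminescence after 48 h compound exposure at 37 degrees C of IDH1-knockdown HT-1080 cells in 5% FBS RPMI. %Activity scaled between DMSO wells and cell-free media wells, with curves fitted and assigned curve classes.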
An asterisk follows results filed as active; i = inactive; u = inconclusive; x = no result shown; [ ] = remark or other dose. Unless noted, the call rests on the fitted dose curve; in most records, active means well fitted curve in the direction sought with a large enough effect; inconclusive means small, poorly fitted or top-dose-only effect, or another doubt; inactive means no such curve, though single readings can be large; an effect the other way counts as inactive or inconclusive. Unless noted, on the % scale 0 is the no-effect control and ±100 the full control effect.

SMILES	KB-V1 MDR tox	HT1080NT lethal	KB-3-1 tox	IL1B secr inh	HT1080 IDH1KD tx
Cc1ccc(S(=O)(=O)c2ccc([N+](=O)[O-])cn2)cc1	9.2µM*	2.6µM*	6.5µM*	-105*	4.6µM*
O=C(c1ccc(Cl)cc1)N1CCN(S(=O)(=O)/C=C/c2ccccc2)CC1	i	-3%[9.24 µM]	23µM*	u	-2%
COc1c(C)cc(C(O)c2ncc(-c3ccc4ccccc4c3)[nH]2)cc1C (configuration not stated)	i	u	i	0	u
Cc1ccccc1NC(=O)Cn1nnc(C(=O)NCc2cccs2)c1N	i	x	3.3µM*	x	x
COc1ccccc1Cc1c(-c2cccc(Cl)c2)nc2ccc(C)cn12	u	u	u	0	u
O=C(c1ccccc1)c1ccc(OCC(O)CNCc2ccc(Cl)cc2)cc1 (configuration not stated)	i	-10%	i	-60*	-14%
CCOC(=O)NN1C(=O)c2ccccc2NC12CCCC2	i	14%	i	16	10%
C[C@H](O)[C@@H]1CN2CCc3c([nH]c4ccccc34)[C@@H]2C[C@@H]1N(C)Cc1cc(Cl)cc(Cl)c1	i	-16%	i	-16	-9%
Cc1ccc(NC(=S)/N=C(\N)Nc2nc(C)c3cc(C)ccc3n2)c(C)c1	u	-12%	i	-17	u
CCCCC(C(=O)NC(C)(C)C)N(Cc1ccccc1Cl)C(=O)c1snc(C(N)=O)c1N (configuration not stated)	i	-8%	i	14	-4%
COc1ccccc1NC(=O)c1cc2ccccc2o/c1=N\O	2.6µM*	-1%	i	-18	0%
O=C(c1ccc(Cl)cc1)C(CN1CCCCC1)c1ccccc1 (configuration not stated)	21µM*	5.8µM*	23µM*	-103*	2.6µM*
O=C(NCc1ccc2c(c1)CCN2C(=O)c1ccc(F)cc1)c1ccc(Br)o1	2.6µM*	x	u	x	x
CCOc1ccc2nc(N/C(N)=N/C(=S)Nc3cccc(OC)c3)nc(C)c2c1	i	-2%	i	-55*	9%
COc1cc(NC(=O)NC(C)c2c(-n3cccc3)sc3c2CCN(C)C3)cc(OC)c1 (configuration not stated)	i	x	i	x	x
O=C(NCCc1ccco1)C(=O)NCC1OCCCN1S(=O)(=O)c1ccccc1 (configuration not stated)	i	-5%	i	-1	-15%
CCCC[n+]1c2ccccc2cc2ccccc21	i	23µM*	16µM*	-101*	u
COc1cc(C=C(c2nc3ccccc3s2)c2nc3ccccc3s2)cc(OC)c1O	u	-26%	i	-82*	-23%
COC(=O)c1nc(-c2ccccc2)oc1N(C)C	16µM*	9%	i	-1	17%
COc1ccc2nc(SCCOC(=O)Nc3ccc(Cl)cc3)nc(C)c2c1	15µM*	-8%	u	19	-22%
COc1cccc(NC(=O)N2CCc3nc(Nc4ccc(C(C)C)cc4)ncc3C2)c1	i	u	i	-14	-10%
Cc1cc(OCC(=O)N2CCc3ccccc3C2)c(C)cc1Br	i	-27%	i	-55*	-17%
CCN(CC)S(=O)(=O)c1ccc(N2CCOCC2)c(NC(=O)c2ccccc2)c1	u	12%	i	-2	1%
O=C(Nc1ccccc1-c1ccccc1)c1ccc(Cl)c([N+](=O)[O-])c1	i	u	16µM*	-100*	u
CCOC(=O)C1(C(F)(F)F)N=C(c2cccnc2)OC(N2CCCCC2)=N1 (configuration not stated)	i	13%	i	-4	5%
SMILES	KB-V1 MDR tox	HT1080NT lethal	KB-3-1 tox	IL1B secr inh	HT1080 IDH1KD tx
C=CCn1c(SCC(=O)c2ccccc2)nnc1-c1cc2ccccc2o1	u	-8%	i	-6	-5%
Cc1ccc(S(=O)(=O)N2CCN(C(=O)CCCOc3ccc(Cl)cc3C)CC2)cc1	u	-5%	u	-62*	-13%
O=C(CN1C(=O)CSc2ccc(S(=O)(=O)N3CCOCC3)cc21)NCCCN1CCCCC1	u	5%	i	12	7%
Cc1ccc(-c2[nH]ncc2C(=O)c2ccccc2C)c(O)c1	i	13%	i	-2	8%
Cc1cc(C)c(S(=O)(=O)c2ccccc2C)c(OCCN(C)C)n1	i	2%	i	9	4%
Cc1oc(-c2cccc(Cl)c2)nc1CN1CCC(C(=O)NCCc2ccc(Cl)cc2)CC1	i	x	i	x	x
O=C(CSc1nnc(-c2ccccc2)n1-c1ccc(Cl)cc1)NC1CCS(=O)(=O)C1 (configuration not stated)	i	-3%	i	-2	11%
COc1cccc(CNC(=O)COC(=O)c2nc(Cl)c(Cl)c(Cl)c2Cl)c1	i	u	u	-101*	-28%
Cc1ccc2nc(COc3ccccc3NC(=O)c3ccc(F)cc3)cc(=O)n2c1	u	x	i	x	x
Cc1ccc(NC(=O)CSc2nc(=O)n(Cc3cccnc3)c3c2CCC3)cc1F	i	x	i	x	x
O=[N+]([O-])c1ccc(SNc2ccccc2)c([N+](=O)[O-])c1	23µM*	-11%	i	-8	-12%
CCN(CC)S(=O)(=O)c1cccc(NC(=O)C2SC(=Nc3ccc(C)cc3C)C(C(=O)NCC3CCCO3)=C2N)c1 (configuration not stated)	21µM*	-1%	u	0	-20%
Clc1ccc(C(c2nnnn2C2CCCC2)N2CCSCC2)cc1 (configuration not stated)	i	-10%	i	-62*	-24%
C=CCC[C@H](Cc1ccc(F)cc1)C(=O)OC[C@@H](Cc1c[nH]c2ccccc12)NC(=O)[C@@H](CC=C)CC(=O)N(CCO)Cc1ccccc1	u	u	u	-62*	u
C=C1N(c2ccccc2)C(=O)OC1(C)C	i	-1%	i	0	-9%
NS(=O)(=O)c1cccc(NC(=O)c2cc(=O)c3ccccc3o2)c1	i	8%	i	-6	12%
O=C(NCc1ccc2c(c1)OCO2)c1ccc(CSCc2ccc(Cl)cc2)o1	21µM*	-3%	i	3	-10%
CC(C(=O)Nc1ccccc1C#N)N1C(=O)NC2(CCCCCC2)C1=O (configuration not stated)	i	-4%	i	15	0%
O=C1NCCc2c1[nH]c1ccc([N+](=O)[O-])cc21	0.92µM*	-13%	1.6µM*	u	u
COc1ccc([C@H]2CC(=O)C=C(c3cccc(C(C)C)c3)C2)cc1OC	u	-16%	u	-51*	-2%
Cc1ccccc1-c1ocnc1C(=O)Nc1ccccc1NC(=O)c1ccccn1	u	3.7µM*	i	-3	u
Cc1ccc(C2(c3noc(CN4CCC(c5ccncc5)CC4)n3)CCCC2)cc1	i	u	i	-25	u
Cc1ccc(-c2cc(C(=O)NCc3cccnc3)no2)cc1	16µM*	12%	i	11	-16%
CCOC(=O)c1c(NC(C)=O)sc2c(OCC(O)CNC(C)(C)C)c(Br)ccc12 (configuration not stated)	u	u	i	-72*	-28%
